Source: PubChem BioAssay (National Center for Advancing Translational Sciences (NCATS))
Shown are actives, neighbours in structure and some others; about 3.6% of the full set was active somewhere.
aSyn rescue: inhibitors of alpha-synuclein toxicity in yeast | Potency, µM (doses to about 46.1 µM), without a hit: at the highest dose growth rescue (activation), hits mostly activators | AID 652106 | actives 0.14% (n = 370,000) | Yeast expressing alpha-synuclein, growth rescue, BacTiter-Glo, 24 h; further: % of control where 0% means no effect; nearly all actives have a fitted effect of over 65% in size
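Rescue of yeast growth: cells expressing toxic alpha-synuclein, induced in galactose at OD600 0.02, incubated with compound 24 h at 30 C. ATP luminescence quantified growth; inhibitors of toxicity appear as activators.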
FUS yeast rescue: suppressors of FUS proteinopathy in yeast; S. cerevisiae FUS-expressing, growth rescue, OD600, 24 h; Potency, µM (series often up to 76.6 µM), most hits filed as activators; actives 0.24% (n = 390,000); AID 1347120;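 further: plate controls were DMSO vehicle for no effect and reference control for full effect; nearly all actives have a fitted effect of over 55% in size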
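Read-out: OD at 600 nm after 24hr at 30C, reporting rescue of FUS-induced yeast toxicity. Cells at OD 0.005 in galactose (2%) minimal medium; compounds tested in a dilution series; CP55940 titration from 92uM final as control.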
ClpP mod: qHTS Assay for Activators of ClpP | AID 651965, 2013 | purified B. subtilis ClpP, FRET peptide cleavage, 20 min | Potency, µM (highest dose often 57.5 µM), inactives show at the highest dose activity change, negative = active | ATP-dependent Clp protease proteolytic subunit (Bacillus subtilis (strain 168)), P80244 | actives 1.9% (n = 340,000); active means well fitted falling curve with a large enough effect; inconclusive means small, poorly fitted or top-dose-only effect; inactive means no such curve, though single readings can be large or run the other way; further: the source files actives as falling curves though it sought activators and does not explain the sign; nearly all actives have a fitted effect of over 65% in size
Target sequence (P80244 whole entry, looked up): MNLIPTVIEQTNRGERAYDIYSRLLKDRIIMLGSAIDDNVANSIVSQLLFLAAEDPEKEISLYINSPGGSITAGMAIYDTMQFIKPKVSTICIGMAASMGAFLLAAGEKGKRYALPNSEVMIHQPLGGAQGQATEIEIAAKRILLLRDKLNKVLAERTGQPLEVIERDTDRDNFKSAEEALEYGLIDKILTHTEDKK
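Buffer: 100 mM Tris/HCl pH8, 100 mM KCl, 0.05% low protease BSA, 2.5% glycerol, 0.01% Tween-20. ClpP 10 microg/mL final; 20 min RT; delta FRET normalized to ADEP and DMSO controls.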
Mm-Cpn inhibitor: M. maripaludis TRiC chaperonin inhibition; purified Mm-Cpn ATPase, ADP Transcreener TR-FRET; Potency, µM (series often up to 76.9 µM), without a hit: at the top dose activity, negative = inhibition, most hits filed as inhibitors; actives 0.031% (n = 330,000); AID 504842; further: on the % scale 0 is the no-effect control and ±100 the full control effect; nearly all actives have a fitted effect of over 80% in size
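25 nM Mm-CPN + cpd, 10 min 37°C; + 10 uM ATP, 30 min 37°C; buffer 30 mM Tris pH 7.4, 100 mM KCl, 5 mM MgCl2, 1 mM DTT; Transcreener ADP HTRF detection 30 min RT.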
TDP43 rescue: inhibitors of TDP-43 toxicity in yeast | Potency, µM (highest dose often 46.1 µM), without a hit: top-dose growth rescue (activation), actives largely listed as activators | TDP-43 expressing yeast growth rescue, BacTiter-Glo, 24 h | actives 1.8% (n = 410,000); further: % of control where 0% means no effect; nearly all actives have a fitted effect of over 50% in size
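In this qHTS, compounds that restore growth of yeast expressing TDP-43 appear as activators. Cells (OD600=0.02, galactose medium, raffinose-pregrown) are incubated with compound 24 hr at 30 deg C and growth is quantified by BacTiter-Glo.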
Abeta rescue: restores growth of yeast expressing A-beta42 peptide. yeast expressing A-beta42, growth rescue, OD600, 48 h; response scale: 0% DMSO, 100% iron-clioquinol control. Potency, µM (doses to about 46.1 µM), usual class: activators. actives 0.063% (n = 410,000); further: nearly all actives have a fitted effect of over 55% in size
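Growth rescue measured by 600 nm absorbance after 48 h yeast culture at 30 C with compound. Values normalized between DMSO and an equimolar ferric chloride plus clioquinol control.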
The depositor's hits bear a star; i = inactive; ? = inconclusive; nt = not tested or not shown. Unless noted, the call rests on the fitted dose curve; in most records, active means well fitted curve in the direction sought with a large enough effect; inconclusive means small, poorly fitted or top-dose-only effect, or another doubt; inactive means no such curve, though single readings can be large; an effect the other way counts as inactive or inconclusive. Potency means the concentration at half of the fitted maximal effect.

SMILES	aSyn rescue	FUS yeast rescue	ClpP mod	Mm-Cpn inhibitor	TDP43 rescue	Abeta rescue
O=C(NCc1ccco1)c1ccccc1NS(=O)(=O)c1ccc2c(c1)OCCO2	1%	i	32µM*	nt	13%	i
N#C/C(=C/c1ccccc1[N+](=O)[O-])c1nc(C2CC2)cs1	6%	nt	-2%	0%	?	i
O=C(NCCCn1ccnc1)Nc1cccc2ccccc12	6%	i	32µM*	-4%	4%	?
CC1(C)CC2CC(C)(CN2C(=O)COC(=O)c2ccc(Cl)cc2N)C1 (centres undefined)	-1%	i	28µM*	-1%	-12%	i
COc1ccc2c(c1OC)C(=O)OC2Nc1nc(-c2ccc(-c3ccccc3)cc2)cs1 (centres undefined)	-43%	nt	16µM*	-3%	-61%	i
CC(C)c1cnc2c(c1SCC(=O)Nc1cccc([N+](=O)[O-])c1)c(=O)n(C)c(=O)n2C	nt	i	1%	nt	11µM*	i
CCCn1c2c(c(O)c(C(=O)NC)c1=O)CCCC2	-13%	i	-21%	?	25%	i
COc1ccc(N2C(=O)c3ccccc3NC23CCCCC3)cc1	1%	i	28µM*	-5%	-5%	i
CCCc1nn2c(=O)cc(COC(=O)c3ccco3)nc2s1	nt	i	-2%	nt	-2%	i
O=C(COc1ccccc1)NC1CCS(=O)(=O)C1 (centres undefined)	-8%	i	-3%	-3%	-3%	i
Cc1ccc(-n2c(SCC(=O)Nc3ccc(S(=O)(=O)Nc4cc(C)nc(C)n4)cc3)nnc2-c2ccc(C(C)(C)C)cc2)cc1	nt	22µM*	nt	nt	nt	nt
NC(=S)N/N=C/c1ccc(-c2cc(Cl)c(Cl)cc2Cl)o1	23%	i	nt	-1%	4%	13µM*
COc1ccc(-c2cc(C(=O)NCCN3CCOCC3)c3ccccc3n2)cc1	6%	i	35µM*	-5%	-10%	i
CC(C)(C)c1ccc(S(=O)(=O)NCc2ccc3c(c2)CCN3C(=O)c2ccccc2)cc1	nt	i	-2%	nt	9%	i
COCCCn1c(C(=O)N2CC(C)OC(C)C2)cc2c(=O)n3cccc(C)c3nc21 (centres undefined)	9%	i	3%	-1%	-6%	i
O=C(Nc1nnc(-c2ccc(Cl)cc2)o1)c1nc2ccccc2s1	18µM*	i	-3%	2%	?	i
COc1ccc(-c2nc(C)c(CCNC(=O)c3cc(OC)c(OC)c(OC)c3)s2)cc1OC	3%	i	4%	nt	5%	i
COc1ccc(OCc2nn3c(-c4ccco4)nnc3s2)cc1	6%	?	-1%	1%	?	i
CN(C(=O)COC(=O)c1ccccc1NCCO)C1CCS(=O)(=O)C1 (centres undefined)	-1%	i	20µM*	-2%	12%	i
CCc1nn(CCCC(=O)N2CCN(c3cc(Cl)ccc3C)CC2)c(=O)c2cc3occc3n12	nt	?	-12%	nt	35µM*	i
CN(C)c1oc(-c2ccc(COc3ccccc3)o2)nc1C#N	nt	?	32µM*	nt	?	i
CC(c1ccccc1)N1CC[C@H]2C=CC[C@@H](C(=O)Nc3ccc(F)c(F)c3)[C@H]2C1=O (some centres undefined)	nt	i	nt	nt	nt	nt
Cc1nc2scc(C)n2c(=O)c1S(=O)(=O)NCc1ccccc1	-5%	i	4%	-7%	2%	i
COC(=O)c1cn(NC(=O)c2cnccn2)c(=O)c2ccccc12	22µM*	i	1%	-6%	?	i
O=C(NCc1ccccc1)C(=O)NCC(c1ccco1)N1CCN(c2ccccc2F)CC1 (centres undefined)	-1%	i	2%	-1%	2%	i
SMILES	aSyn rescue	FUS yeast rescue	ClpP mod	Mm-Cpn inhibitor	TDP43 rescue	Abeta rescue
O=[N+]([O-])c1ccc(Nc2nc(NCCN3CCOCC3)nc(Nc3ccc(Cl)cc3)n2)cc1	?	nt	-1%	nt	nt	nt
CCc1ccc(-c2nc3cc(NC(=O)c4ccc(C)c(C)c4)ccc3o2)cc1	nt	i	4%	nt	-27%	i
O=C(CSc1nc2ccccc2n1Cc1ccccc1Cl)NN=C/C(Br)=C/c1ccccc1	nt	i	nt	nt	nt	nt
CCc1cc(=O)oc2c(C)c(OCC(=O)N3CCC(C(=O)O)CC3)ccc12	5%	i	5%	1%	-16%	i
CC1(C(=O)NCc2ccc3c(c2)OCO3)CCN1C(=O)C1(c2ccc(Cl)cc2)CC1 (centres undefined)	8%	i	-2%	nt	25µM*	i
CC(=O)Oc1ccc2c(c1)CCC1C2CCC2(C)C(OC(C)=O)CCC12 (centres undefined)	-16%	?	-1%	nt	32µM*	i
Cc1nn(-c2ccccn2)c2c1C(c1ccsc1)C1=C(CCCC1=O)N2 (centres undefined)	-3%	nt	25µM*	-1%	?	i
COc1ccc(OC)c(/C=C/c2cc3ccccc3cn2)c1	nt	nt	-25%	nt	nt	nt
CNc1nn(-c2cccc(Cl)c2)nc1N	-30%	i	32µM*	-4%	?	i
Cc1ccc(CN(Cc2cccn2-c2nnc(N3CCCC3=O)s2)C(=O)Nc2cc(C)cc(C)c2)cc1	nt	i	-5%	nt	-13%	i
O=C1NC(c2cccs2)Nc2ccccc21 (centres undefined)	-5%	i	?	-1%	?	i
CCOc1ccc(-c2cn(-c3ccc(OC)cc3)c(SC)n2)cc1	7%	i	?	0%	13µM*	i
CC(C)N(Cc1ccccc1)C(=O)c1nc(-c2ccc(Cl)cc2)n2c1CCCCC2	nt	?	-1%	nt	?	i
Cc1ccc(NC(=O)/C(C#N)=C/c2cc(C)n(-c3ccc(Br)cc3)c2C)cc1C	nt	?	-17%	nt	4µM*	i
C=CCN(CC=C)C(=S)NC(=O)c1ccc(-c2ccccc2)cc1	?	nt	1%	0%	13µM*	i
Oc1ccc(C23CC4CC(CC(C4)C2)C3)cc1O	2.8µM*	i	-1%	-1%	6.3µM*	?
Cc1cccc(NC(=O)c2ccc(N(Cc3ccccc3)S(C)(=O)=O)cc2)c1	nt	i	1%	nt	?	i
Clc1ccc(-c2cn3cccnc3n2)cc1	10%	i	92%	-1%	12%	i
Cc1ccc(N2C(=O)C(Cl)=C(N3CCOCC3)C2=O)c(C)c1	-2%	i	0%	1%	20µM*	i
